Bioassay records (PubChem BioAssay)
Compounds with a hit are over-represented: about 22% of the library has one in this group of screens.
CYP2C9 inh = blocks human cytochrome P450 2C9 | CYP2C9 Supersomes, luciferin-H conversion, luminescence | inhibition, % at 5 µM | 20% of 96,000 active;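 active = blocking of liver enzyme CYP2C9 beyond about 50% at 5 µM, limit read from the data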
CYP2C9 act = activators of human CYP2C9; 1.4% of 96,000 active; AID 1024; P11712; activation factor at 5 µM; recombinant CYP2C9, luciferin-H conversion, luminescence; stronger effect = higher value; factor 1 = untreated enzyme, 0 = blocked;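 active = activation factor of 2 or more for CYP2C9 at a 5 µM dose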;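 note: 0 = sulfaphenazole-blocked wells and 1 = vehicle-only wells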
Measles CPE = protection of cells from measles virus; Measles virus-infected cells, CPE protection, absorbance; protection (pct of control), % at 4 µM; 1.5% of 140,000 active; AID 841; in the data active = protection mostly above about 24%, no sharp cut-off; inactive = mostly below about 26%
CYP2C19 act = increases human CYP2C19 enzyme activity | 96,000 tested, under 10 active | P33261 | activation factor at 5 µM | recombinant CYP2C19, luciferin-H EGE luminescence; stronger effect = higher value; 0 = fully inhibited enzyme, 1 = untreated enzyme;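 active = activation factor of at least 2 at 5 µM in the primary screen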;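 note: 0 = wells with 2.5 mM tranylcypromine and 1 = vehicle-only wells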
Target sequence (P33261 whole entry, looked up): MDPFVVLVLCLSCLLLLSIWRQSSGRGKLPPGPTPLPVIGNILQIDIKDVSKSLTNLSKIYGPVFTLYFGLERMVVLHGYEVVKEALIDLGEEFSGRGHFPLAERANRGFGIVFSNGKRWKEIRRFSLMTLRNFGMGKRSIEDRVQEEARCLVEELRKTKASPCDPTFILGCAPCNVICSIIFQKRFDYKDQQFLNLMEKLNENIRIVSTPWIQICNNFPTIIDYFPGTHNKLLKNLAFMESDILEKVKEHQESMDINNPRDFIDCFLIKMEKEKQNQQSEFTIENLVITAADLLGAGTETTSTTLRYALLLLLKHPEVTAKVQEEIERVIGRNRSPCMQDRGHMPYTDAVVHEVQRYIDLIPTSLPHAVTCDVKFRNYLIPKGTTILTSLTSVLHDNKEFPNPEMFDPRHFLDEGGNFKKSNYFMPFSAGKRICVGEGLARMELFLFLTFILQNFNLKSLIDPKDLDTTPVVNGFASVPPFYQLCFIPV
CYP2C19 inh = inhibitors of human CYP2C19. P33261. 21% of 96,000 active. CYP2C19 Supersomes, luciferin-H EGE luminescence, 30 min. inhibition, % at 5 µM;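 active = CYP2C19 inhibition above a set limit at 5 µM in the primary screen, cut at about 50% in these data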;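 note: plate controls were negative control wells for no effect and 2.5 mM tranylcypromine positive control for full effect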
The depositor's hits bear a star; nt = not tested or not shown.

SMILES | CYP2C9 inh | CYP2C9 act | Measles CPE | CYP2C19 act | CYP2C19 inh
CCOC(=O)c1c(-c2ccc(OC)cc2)csc1NC(=O)CCN1C(=O)c2ccccc2C1=O | 78* | 0.2 | 9 | 0.4 | 55*
O=C(NCC(c1cccs1)N1CCOCC1)c1cc([N+](=O)[O-])ccc1Cl (stereo unspecified) | nt | nt | 10 | nt | nt
CCOC(=O)c1sc(NS(=O)(=O)c2cc(C)ccc2C)nc1C | 94* | 0.1 | 4 | 0.6 | 45
COc1ccc(Oc2nc3c(c(=O)n(C)c(=O)n3C)n2Cc2cccc(OC)c2)cc1 | -6 | 1.1 | 8 | 1 | 0
C/C(=C/CCC(C)[C@H]1CC[C@@]2(C)C3=C(CC[C@]12C)[C@@]1(C)CCC(=O)C(C)(C)[C@@H]1CC3)C(=O)O (stereo partly specified) | nt | nt | 10 | nt | nt
CN(Cc1nc2ccccc2c(=O)[nH]1)c1ccccc1 | nt | nt | 15 | nt | nt
CCOC(=O)c1c(C)[nH]c(N=Nc2cccc(C)c2)c1C | 93* | 0.1 | 3 | 0.4 | 56*
O=C(CN(CCc1ccccc1)C(=O)Cn1nnc(-c2cccs2)n1)NCc1ccco1 | 81* | 0.2 | 20 | 0.4 | 56*
Cc1c(NC(=O)/C(C#N)=C/c2ccc(-c3ccc(Cl)cc3)o2)c(=O)n(-c2ccccc2)n1C | nt | nt | 2 | nt | nt
Cc1ccc(S(=O)(=O)N(C)C)cc1NC(=O)COC(=O)CCC(=O)c1ccc(F)cc1 | nt | nt | 3 | nt | nt
O=C(Nc1ccc(Cl)c(C(F)(F)F)c1)C1CCCN(S(=O)(=O)c2cnc[nH]2)C1 (stereo unspecified) | 94* | 0.1 | 6 | 0.1 | 93*
COc1cccc2cc(C(=O)N3CCN(C/C=C/c4ccccc4)CC3)c(=O)oc12 | -187 | 2.9* | 5 | 0.6 | 35
O=C1c2ccccc2C(=O)N1CCn1nc(Cl)nc1Cl | -9 | 1.1 | 9 | 0.7 | 27
O=C(COc1ccc(F)cc1)Nc1ccc(-n2cnnn2)cc1 | 25 | 0.8 | 32 | 0.2 | 76*
c1ccc(CN2CCOCC2)cc1 | -7 | 1.1 | 5 | 1 | -4
COc1cccc(NC(=O)Nc2ccc3c(c2)N(C)C(=O)CS3)c1 | -4 | 1 | 7 | 0.4 | 65*
COc1ccc2nc(NC(=O)C3CCN(S(=O)(=O)c4cccc5nsnc45)CC3)sc2c1 | 9 | 0.9 | 1 | 0.5 | 48
O=C1CC(c2ccccc2)Sc2ccccc2N1 (stereo unspecified) | -1 | 1 | 3 | 0.6 | 42
Cc1nc2ccc(F)cc2cc1C(=O)Nc1ccc(Cl)c(Cl)c1 | nt | nt | 6 | nt | nt
COc1ccc(Nc2nc(CC(C)=O)ns2)cc1 | nt | nt | 9 | nt | nt
COc1ccc(CC(=O)Nc2cc(C)on2)cc1 | 2 | 1 | 14 | 0.7 | 26
Cc1c(C(=O)OC(C)C)sc(N)c1C(=O)OC(C)C | nt | nt | 6 | nt | nt
O=C(NC(NC(=S)Nc1ccccc1Cl)C(Cl)(Cl)Cl)c1cccc(Cl)c1 (stereo unspecified) | nt | nt | 11 | nt | nt
COc1ccccc1NC(=O)CSc1nnc(CC(=O)Nc2cccc(C(F)(F)F)c2)n1C | -49 | 1.5 | 29 | 0.5 | 51*
COCCn1nnnc1C(c1ccccc1)N1CCN(C)CC1 (stereo unspecified) | -2 | 1 | 3 | 1 | 3
SMILES | CYP2C9 inh | CYP2C9 act | Measles CPE | CYP2C19 act | CYP2C19 inh
O=C(NCCN1CCOCC1)c1cc2sccc2n1Cc1ccc(Cl)cc1 | 69* | 0.3 | 3 | 0.3 | 70*
Fc1ccc(COc2ccc(Br)cc2CNCc2ccncc2)cc1 | 89* | 0.1 | 10 | 0 | 99*
CC(C)(C)NC(=O)C(c1ccco1)N(C(=O)c1ccc(CN2CCOCC2)o1)c1ccccc1 (stereo unspecified) | -5 | 1 | 29 | 1.1 | -6
CC(C)(C)C1CCC(OC(=O)CN2CCOCC2)CC1 (stereo unspecified) | -3 | 1 | 2 | 0.7 | 33
CN1C(=O)CSc2ccc(NC(=O)Nc3ccccn3)cc21 | -9 | 1.1 | 16 | 1 | 0
COc1ccc(S(=O)(=O)Oc2ccc3c(c2)O/C(=C\c2cccnc2)C3=O)cc1 | 92* | 0.1 | 6 | 0.3 | 75*
CCCCC(=O)Nc1ccc(Br)cc1C(=O)O | 24 | 0.8 | 55* | 1.1 | -10
O=C(NCc1ccccc1)C1COc2ccccc2O1 (stereo unspecified) | nt | nt | 5 | nt | nt
COc1cc(NC(=O)CSc2nnc(-c3ccncc3)n2C2CCCCC2)ccc1NC(=O)c1ccco1 | 72* | 0.3 | 6 | 0.4 | 62*
Cc1cc(Cl)ccc1NC(=S)NCc1cccs1 | 63* | 0.4 | 19 | 0 | 97*
Nc1nc(SCC(=O)Nc2ccc(Oc3ccccc3)cc2)n[nH]1 | nt | nt | 10 | nt | nt
Clc1cccc(-c2ccc(/C=N/n3cnnc3)o2)c1 | 25 | 0.8 | 10 | 0.5 | 51*
Cc1ccc(CN2C(=O)CCC2C(=O)NCC2CCCO2)cc1 (stereo unspecified) | 0 | 1 | 5 | 1 | 4
COC(=O)CCC(NC(=O)OCc1ccccc1)C(=O)NC(CC(C)C)C(=O)OC (stereo unspecified) | 68* | 0.3 | 23 | 0.6 | 36
CC(CCc1ccccc1)NC(=O)C1CCN(S(=O)(=O)c2cnc[nH]2)CC1 (stereo unspecified) | 93* | 0.1 | 5 | 0.3 | 75*
COc1ccc(N2C(=O)[C@@H]3[C@H](C2=O)[C@H]2c4ccccc4C=CN2[C@@H]3C(=O)Nc2ccccc2)cc1 | 62* | 0.4 | 7 | 0.8 | 15
CCn1nc(NC(=O)c2cccnc2)c2cc3ccccc3nc21 | 62* | 0.4 | 3 | 0.7 | 32
O=C(NC1CCCCC1)C1CCN(c2cnccn2)CC1 | -47 | 1.5 | 3 | 1.1 | -9
CCOC(=O)Cc1csc(NC(=O)c2ccc3c(c2)OCO3)n1 | 36 | 0.6 | 3 | 1 | 4
COc1ccc(N2C(=O)CC(NCc3ccncc3)C2=O)cc1 (stereo unspecified) | nt | nt | 45* | nt | nt
CCc1ccc(S(=O)(=O)Nc2c(C)nn(C)c2C)cc1 | 20 | 0.8 | 3 | 0.2 | 84*
COC(=O)CSc1nnc(CNC(=O)c2ccccc2OC)n1C | 3 | 1 | 4 | 1 | -1
Cc1cc(Cl)ccc1OCC(=O)N[C@@H](Cc1ccccc1)c1nc2ccccc2[nH]1 | nt | nt | 6 | nt | nt
COc1ccc(OC)c(-n2nnnc2SCC(=O)Nc2ccc3c(c2)OCCO3)c1 | 42 | 0.6 | 2 | 0.7 | 33
CCc1nc(SCC(=O)N2CCN(c3ccccc3)CC2)c2oc3ccccc3c2n1 | 14 | 0.9 | 9 | 0.9 | 11
COc1ccc(NCc2ccc([N+](=O)[O-])s2)c(OC)c1 | nt | nt | 10 | nt | nt
Cc1cc(C)c(S(=O)(=O)Nc2ccc(O)cc2)cc1C | -12 | 1.1 | 27 | 0 | 97*
